Hits are enriched below; roughly 2.4% of the tested compounds scored in any of these assays.
D2 ag-1: D2 dopamine receptor (human) agonism. P14416. HEK293 T-REx D2 cells, calcium flux agonist mode. activation, % at 2 µM. 340,000 tested, 0.53% active;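 active means activation over 3 SD above normal in the single-dose calcium agonist read, cut at about 30% in these data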; further: 0% is about no effect
Target sequence (P14416 whole entry, looked up): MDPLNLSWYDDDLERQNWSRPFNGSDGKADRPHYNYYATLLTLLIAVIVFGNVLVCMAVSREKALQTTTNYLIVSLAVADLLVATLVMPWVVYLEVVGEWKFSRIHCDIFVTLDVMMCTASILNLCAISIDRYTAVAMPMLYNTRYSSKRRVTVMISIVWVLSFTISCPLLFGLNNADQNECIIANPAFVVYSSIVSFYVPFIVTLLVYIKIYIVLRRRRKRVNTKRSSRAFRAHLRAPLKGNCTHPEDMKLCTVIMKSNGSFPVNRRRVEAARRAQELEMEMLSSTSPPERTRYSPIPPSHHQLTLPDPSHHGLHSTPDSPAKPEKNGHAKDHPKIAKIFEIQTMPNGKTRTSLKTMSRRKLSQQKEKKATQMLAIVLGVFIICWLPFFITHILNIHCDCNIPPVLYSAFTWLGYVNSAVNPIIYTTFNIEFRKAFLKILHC
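Calcium-flux readout, 1 cycle/sec over 180 s following compound pin transfer, in inducible HEK293 Trex D2 cells (force-coupled); dopamine controls included. Positive calcium responses during this window marked compounds as potential agonists.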
D2 ag-2: human D2 receptor agonism in beta-arrestin assay; P14416; DiscoveRx PathHunter D2 beta-arrestin, luminescence, 90 min; 100% = 57 uM dopamine signal; activation, % (no concentration beside the values); 360,000 tested, 0.084% active; in the data active means activation above about 40%; inconclusive means between about 15% and that limit
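Agonist mode: compounds alone added to overnight-plated D2 PathHunter cells for 90 min at 37 C, with 57 uM final dopamine (EC100) defining full response. Beta-arrestin recruitment detected by chemiluminescent reagent, read after 1 h at ambient temperature.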
D2 antag: antagonists of human D2 dopamine receptor | P14416 | HEK293 TREx D2 cells, calcium flux, dopamine EC80 | inhibition, % at 10 µM | 340,000 tested, 2% active; in the data active means inhibition above about 30%; inactive means below that, where a call was filed; further: 0% is about no effect
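Cells plated overnight at 30 C with tetracycline; no-wash calcium dye, 30–90 min RT; 10 s baseline; compound pinned; 180 s read; EC80 dopamine added; another 180 s read.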
D2 PAM-1: D2 dopamine receptor (human) potentiation; P14416; HEK293 T-REx D2, calcium flux, EC20 dopamine potentiation; potentiation, % at 10 µM; 340,000 tested, 0.34% active; AID 485347;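 active means potentiation over 3 SD above the plate norm, cut at about 30% in these data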; further: 0% is about no effect
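Cells plated with tetracycline inducer and held overnight at 30 C; calcium dye loaded 30–90 min at room temperature; baseline taken, compound added and read 180 s; EC20 dopamine then added and read 180 s.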
D2 PAM-2: human D2 receptor positive allosteric modulation; AID 624464; P14416; DiscoveRx D2 beta-arrestin cells, luminescence, 90 min; 100% = 57 uM dopamine signal; potentiation, % (concentration not given with the values); 360,000 tested, 0.23% active; in the data active means potentiation above about 50%; inconclusive means mostly about 30% to 49%
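PathHunter beta-arrestin assay in DiscoveRx D2 cells. Compounds were added with an EC20 of dopamine (50 nM final) for 90 min at 37 deg C. Luminescence was read 1 h after detection reagent, with 57 uM dopamine as the EC100 control.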
Starred values were filed as active, the others as inactive; ? = inconclusive; nt = not tested or not shown.

SMILES | D2 ag-1 | D2 ag-2 | D2 antag | D2 PAM-1 | D2 PAM-2
COc1ccc(-c2noc(-c3ccc(NCc4ccc(C)cc4)c([N+](=O)[O-])c3)n2)cc1OC | nt | nt | nt | -16 | nt
O=C(Oc1cccc2ccccc12)c1ccncc1 | 0 | -1 | 34* | -3 | 2
COc1ccccc1NC(=O)CCS(=O)(=O)c1ccc2c(c1)oc(=O)n2C | 0 | -4 | 31* | -1 | -4
c1ccc2nc(N3CCN(Cc4ccc5c(c4)OCO5)CC3)cnc2c1 | -1 | -3 | -18 | -15 | -27
c1ccc(Cc2c[nH]c3ccccc23)cc1 | 0 | 6 | -6 | 6 | -3
COc1cccc(-c2nn(C)c3sc(C(=O)NCCCN(C)Cc4ccccc4)cc23)c1 | -2 | 7 | 33* | -23 | -36
CN1CCN(C(=O)c2ccc3c(c2)N(Cc2ccc(C(F)(F)F)cc2)C(=O)c2ccccc2S3)CC1 | 4 | nt | nt | -26 | nt
CCOc1ccc(CCNC(=O)c2ccc3c(c2)N(Cc2ccc(F)cc2)CCS3)cc1 | nt | nt | nt | 4 | nt
CN(C1CCCC1)C1CCN(C(=O)CNC(=O)/C=C/c2ccc(F)cc2)CC1 | 2 | -2 | 85* | -3 | -3
Cc1ccc(/C(N)=N/OC(=O)c2cc(-c3ccccc3)nc3ccccc23)cc1 | 0 | -4 | -4 | 2 | -3
COc1ccc(C(CNc2ccc(S(=O)(=O)N3CCN(C)CC3)cc2[N+](=O)[O-])N(C)C)cc1 (stereo not given) | 1 | -3 | 5 | -15 | -2
CCn1cc(S(=O)(=O)CC(=O)Nc2ccc3c(c2)OCCO3)c2ccccc21 | -1 | 12 | 11 | 7 | 53*
CCCCOc1ccc(Cl)cc1CSc1nnc(CC)n1N | 1 | 1 | 36* | nt | 9
COc1cccc(CNC(=O)CCC2CCCN(C(=O)c3cc(C)on3)C2)c1 (stereo not given) | 0 | -2 | 15 | -2 | -4
COc1ccccc1C(=O)Nc1ccc(S(=O)(=O)Nc2nc(C)cc(C)n2)cc1 | 1 | nt | nt | -4 | nt
CCC(C)NC(=O)CN1C(=O)COc2ccc(S(=O)(=O)N3CCOCC3)cc21 (stereo not given) | 0 | -1 | 44* | -9 | 3
Nn1c(SCC(=O)N2CCCCCC2)nnc1-c1ccncc1 | -1 | 2 | 30* | 1 | 2
CCOC(=O)c1c(C)[nH]c(N=Nc2ccc(C)cc2)c1C | 1 | -1 | -5 | 10 | -18
Cc1ccc(NC(=O)c2c(NC(=O)c3ccc(F)cc3)sc3c2CCCC3)cc1C | 0 | nt | nt | 1 | nt
Cc1ccc(C)c(Nc2nc(-c3ccncc3)nc3ccccc23)c1 | nt | 5 | 36* | 13 | -4
CCc1cccc(C)c1NC(=O)CSc1n[nH]c(-c2ccccc2)n1 | -2 | nt | nt | 9 | nt
O=[N+]([O-])c1cc(Cl)ccc1NCCNc1ncc(C(F)(F)F)cc1Cl | 0 | -6 | 36* | -11 | 8
C=CCn1c(SCC(=O)Nc2ccc(C(=O)O)cc2)nc2sc(C)c(C)c2c1=O | 0 | -2 | -2 | 3 | -2
COc1ccccc1C1CCN(Cc2ccc(C)cc2)CC1 | -1 | -3 | 95* | -27 | -14
CN1CCc2c(c3ccccc3n2C)C1 | 1 | -1 | 61* | -20 | -45
SMILES | D2 ag-1 | D2 ag-2 | D2 antag | D2 PAM-1 | D2 PAM-2
O=C(Nc1ccccc1C(=O)O)c1cccc(NC(=O)c2ccco2)c1 | nt | 9 | nt | nt | 22
CN(/N=C/c1ccc(-c2ccc([N+](=O)[O-])cc2)o1)c1ccccc1 | 30* | 0 | 8 | 10 | 0
O=[N+]([O-])c1ccc(Cl)c(S(=O)(=O)Nc2cccc(-c3ccc(N4CCOCC4)nn3)c2)c1 | 1 | 3 | 34* | -5 | 17
CCN(c1ccccc1)S(=O)(=O)c1nnc(NC(=O)COc2ccccc2F)s1 | 1 | nt | nt | -6 | nt
CCc1ccccc1NC(=O)Cn1nnc2sc3c(c2c1=O)CCC(C(C)(C)C)C3 (stereo not given) | nt | nt | nt | -5 | nt
CCOC(=O)Cn1c(=O)n(CC2CCCO2)c2nc(-c3c(F)cccc3Cl)nc(C(N)=O)c21 (stereo not given) | 0 | nt | nt | 14 | nt
Cc1cc(C)cc(N(CC(=O)N2CCCCCC2)S(C)(=O)=O)c1 | -1 | 7 | 34* | -2 | 2
Cc1cc2cc(CNC(=O)c3cccs3)ccc2n1C | 52* | -2 | 1 | -12 | -7
CN(CC(=O)Nc1cccc(F)c1)C(=O)c1cc([N+](=O)[O-])ccc1N1CCCCC1 | -1 | -5 | 42* | 0 | -26
Cc1ccc2oc(=O)cc(CN3CCN(C/C=C/c4ccccc4)CC3)c2c1 | -1 | -3 | 58* | -18 | -22
CCOC(=O)c1c(C)[nH]c(C)c1S(=O)(=O)NCC1CCN(Cc2cccc(F)c2)CC1 | 1 | -1 | 74* | -30 | -22
CC1CCN(Cc2c(C(=O)N/N=C/c3cc(Cl)ccc3O)nnn2-c2nonc2N)CC1 | 3 | -9 | 0 | 30* | 1
CC1CCN(Cc2c(C#N)c3ccccc3n2C)CC1 | 2 | -4 | 74* | -24 | -49
COC(=O)C(C)n1cnc2c(nnn2-c2ccccc2)c1=O (stereo not given) | 0 | 3 | 31* | 7 | -3
CCOC(=O)c1c(C)[nH]c(N=Nc2ccccc2)c1C | -1 | -4 | 67* | 5 | -13
CCOc1ccc(CNC(=O)c2ccc(CSc3nc4ccncc4n3Cc3ccc(F)cc3)cc2)cc1 | 0 | nt | nt | -12 | nt
O=C(NCCc1ccccc1)C1CCN(c2ncnc3c2nc2n3CCCCC2)CC1 | -2 | nt | nt | 0 | nt
COc1ccc(S(=O)(=O)N(C)C)cc1NC(=O)COC(=O)Cn1cnc2ccccc2c1=O | 1 | 0 | 38* | -13 | -2
O=C(ON=C1CCN(S(=O)(=O)c2ccccc2)CC1)c1cccc(Cl)c1 | -2 | -3 | -17 | 34* | -10
C=C(C)COc1ccc(-c2[nH]ncc2-c2ccc(OC)cc2)c(O)c1 | nt | 2 | -14 | 9 | -5
Cn1c(=O)cc(SCC(=O)NCCc2ccc(Cl)cc2)c2cc(Cl)ccc21 | 1 | nt | nt | -1 | nt
CC1=C(C(=O)OC2CCCC2)C(c2c(F)cccc2Cl)CC(=O)N1 (stereo not given) | 0 | nt | nt | 11 | nt
CCOc1cccc(/C(O)=C2/C(=O)C(=O)N(Cc3cccnc3)C2c2ccco2)c1 (stereo not given) | 1 | -3 | -8 | -3 | -5
COC(=O)CN1C(c2ccc(OC)cc2)=Nc2ccc(Cl)cc2C1c1ccccc1 (stereo not given) | 1 | 3 | 91* | -24 | 9
CCN(CC)S(=O)(=O)c1ccc(OCC(=O)NC(=O)c2ccccc2OC)c([N+](=O)[O-])c1 | 0 | 6 | -4 | -2 | 55*
COc1ccc([N+](=O)[O-])cc1NCc1cccnc1 | -1 | -2 | -8 | 11 | -10
COc1cc(C(=O)Nc2ccccc2N2CCCCC2)cc(OC)c1OC | -1 | -2 | 0 | -9 | -2
